{"source": "PubChem BioAssay AID431", "about": "(Sanford-Burnham Center for Chemical Genomics, 2006)", "note": "The campaign covered roughly 63,000 compounds. About 1,100 (1.7%) were called active.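 How the source made its calls: active means compounds whose percent cytotoxicity in the single-dose primary screen, scaled between solvent and toxic-drug controls, exceeds 50; inactive means the rest.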 Shown is part of a subset that was picked to be rich in actives. Results with a measured potency or affinity are listed apart."}
{"assay": "viability loss of HPDE-C7K cells – cell-based, fluorescence, HTS, primary screen (AID 431);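 further: 0% = DMSO solvent wells and 100% = doxorubicin-treated wells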", "details": "HPDE-C7K KRASV12 cells, Alamar Blue viability, 48 h; at 10 µM; active compounds read high"}
{"smiles": "CCOC(=O)Cn1nnnc1C(CC)N(Cc1cccs1)Cc1cc2cc(C)ccc2[nH]c1=O", "note": "(configuration not stated)", "cytotoxicity": "-3.3% (inactive)"}
{"smiles": "COCCN(CCOC)S(=O)(=O)c1ccc(C(=O)Nc2nnc(C)o2)cc1", "cytotoxicity": "-7.3% (inactive)"}
{"smiles": "CCn1c(SCC(=O)Nc2nc(-c3ccccc3)cs2)nnc1-c1ccccc1O", "cytotoxicity": "55.5% (active)"}
{"smiles": "CCOc1ccc(-c2nnn(CC(=O)NCc3ccco3)n2)cc1", "cytotoxicity": "0.2% (inactive)"}
{"smiles": "N#Cc1nc(-c2cccs2)oc1NCc1ccccc1", "cytotoxicity": "3.2% (inactive)"}
{"smiles": "CCCn1c(NCc2ccco2)nc2ccccc21", "cytotoxicity": "-3.7% (inactive)"}
{"smiles": "Cn1c(=O)[nH]c(=O)c2c1nc(CN1CCN(c3cccc(Cl)c3)CC1)n2CCCc1ccccc1", "cytotoxicity": "6% (inactive)"}
{"smiles": "CC1(C)CC(=O)C2=C(C1)NC(SCC(=O)Nc1ccccc1)=C(C#N)C21CCCCC1", "cytotoxicity": "-9.5% (inactive)"}
{"smiles": "COc1ccc(NC(=O)CSc2nnc(-c3ccco3)n2C)cc1", "cytotoxicity": "0.5% (inactive)"}
{"smiles": "Cc1cc(C)nc(SCc2nnc(SCC(=O)N3CCCc4ccccc43)n2C)n1", "cytotoxicity": "9.2% (inactive)"}
{"smiles": "COc1cc2ccccc2cc1C(=O)Nc1ccc(N2CCN(C)CC2)cc1", "cytotoxicity": "65.5% (active)"}
{"smiles": "CN(C)c1cccc(C(=O)Nc2cccc(F)c2)c1", "cytotoxicity": "2.1% (inactive)"}
{"smiles": "Cc1ccccc1Nc1cc2ccccc2c(=O)[nH]1", "cytotoxicity": "73.3% (active)"}
{"smiles": "Cc1ccccc1S(=O)(=O)Cc1ccc(C(=O)N2CCN(c3ccc(F)cc3)CC2)o1", "cytotoxicity": "3.3% (inactive)"}
{"smiles": "Cc1ccc2oc(=O)c3cc(C(=O)N4CCN(C(=O)c5ccco5)CC4)sc3c2c1", "cytotoxicity": "11% (inactive)"}
{"smiles": "COC(=O)C(NC(C)=O)(Nc1ccc(Br)cn1)C(F)(F)F", "note": "(configuration not stated)", "cytotoxicity": "2.3% (inactive)"}
{"smiles": "COc1ccc(-c2nnc(NC(=O)c3ccc(S(=O)(=O)N4COCC4(C)C)cc3)o2)cc1", "cytotoxicity": "14.3% (inactive)"}
{"smiles": "COc1cc(-c2nnc3n2N=C(c2ccccc2)CS3)cc(OC)c1OC", "cytotoxicity": "63.5% (active)"}
{"smiles": "CCc1nc(NCC2CCCO2)c(C#N)c2c1COC(C)(C)C2", "note": "(configuration not stated)", "cytotoxicity": "-3% (inactive)"}
{"smiles": "O=C(CN1CCN(Cc2ccccc2Cl)C1=O)N1CCCCCC1", "cytotoxicity": "-10.9% (inactive)"}
{"smiles": "COc1ccc(C(=O)Nc2cccc(C)c2)cc1S(=O)(=O)N1CCOCC1", "cytotoxicity": "15.9% (inactive)"}
{"smiles": "Cc1ccc2nc(NC3=NCN(Cc4ccco4)CN3)nc(C)c2c1", "cytotoxicity": "8.2% (inactive)"}
{"smiles": "CCOc1ccc(N2Cc3ncccc3C2=O)cc1", "cytotoxicity": "-0.1% (inactive)"}
{"smiles": "CCOC(=O)N1CCN(C(=O)c2cn(C)c(=O)c3c2c2ccccc2n3C)CC1", "cytotoxicity": "4.1% (inactive)"}
{"smiles": "CCC(C(=O)c1ccc(O)cc1)c1ccccc1", "note": "(configuration not stated)", "cytotoxicity": "18.5% (inactive)"}
{"smiles": "C=C(C)COc1ccc(-c2nc(N)ncc2Oc2ccccc2OCC)c(O)c1", "cytotoxicity": "18.1% (inactive)"}
{"smiles": "CCCC(=O)Nc1ccc(Cl)c(NC(=O)c2ccco2)c1", "cytotoxicity": "3.9% (inactive)"}
{"smiles": "O=C(Nc1nncs1)c1ccc(N2C(=O)C3C4C=CC(C4)C3C2=O)cc1", "note": "(configuration not stated)", "cytotoxicity": "10.1% (inactive)"}
{"smiles": "O=C(OCC(=O)N1CCN(C(=O)c2ccco2)CC1)c1cc(=O)c2ccccc2o1", "cytotoxicity": "-1.9% (inactive)"}
{"smiles": "CCOc1ccc(S(=O)(=O)Nc2cccnc2)cc1", "cytotoxicity": "4.6% (inactive)"}
{"smiles": "Cc1onc(-c2ccccc2Cl)c1C(=O)NCc1ccc(S(N)(=O)=O)cc1", "cytotoxicity": "-0.7% (inactive)"}
{"smiles": "CC(C)Oc1ccc(NC(=O)Oc2ccccc2)cc1", "cytotoxicity": "3.4% (inactive)"}
{"smiles": "CCOC(=O)CS(=O)(=O)c1ccc2ccccc2c1", "cytotoxicity": "-6.4% (inactive)"}
{"smiles": "COc1cc(C2CC(=O)c3c([nH]c(C(=O)OCCOC(C)C)c3C)C2)cc(OC)c1OC", "note": "(configuration not stated)", "cytotoxicity": "5.8% (inactive)"}
{"smiles": "COc1ccc(CN(CCCN2CCOCC2)C(=O)Nc2ccccc2)cc1OC", "cytotoxicity": "13.2% (inactive)"}
{"smiles": "COc1ccc(S(=O)(=O)N(CC(=O)O)Cc2ccccc2)cc1OC", "cytotoxicity": "1.8% (inactive)"}
{"smiles": "CCn1c2ccccc2c2nnc(SCC(=O)NC(CC(C)C)C(=O)OC)nc21", "note": "(configuration not stated)", "cytotoxicity": "2.3% (inactive)"}
{"smiles": "Cc1csc(NC(=O)c2c(O)c3cccc4c3n(c2=O)CCC4)n1", "cytotoxicity": "-16.1% (inactive)"}
{"smiles": "CC(=O)Nc1ccc(NC(C)=O)s1", "cytotoxicity": "-16.5% (inactive)"}
{"smiles": "O=S(=O)(NCCO)c1cccc2cccnc12", "cytotoxicity": "-9.3% (inactive)"}
{"smiles": "O=C(NC1=NCCS1)c1ccc2c(c1)C(=O)N(Cc1ccco1)C2=O", "cytotoxicity": "-7.1% (inactive)"}
{"smiles": "O=S(=O)(NCCSc1nnc(-c2ccco2)n1-c1ccccc1)c1ccccc1", "cytotoxicity": "-7.3% (inactive)"}
{"smiles": "Cc1[nH]n2c(=O)cc(C(C)(C)C)nc2c1-c1ccccc1", "cytotoxicity": "81.8% (active)"}
{"smiles": "COCC(C)NC(=O)CCS(=O)(=O)c1nc(-c2ccc(OC)cc2)cc(C(F)(F)F)n1", "note": "(configuration not stated)", "cytotoxicity": "52.3% (active)"}
{"smiles": "CCOC(=O)C1CCCN(Cc2cc(OC)c(O)c(OC)c2)C1", "note": "(configuration not stated)", "cytotoxicity": "-5.4% (inactive)"}
{"smiles": "CN(c1ccccc1C(=O)NCc1ccco1)S(C)(=O)=O", "cytotoxicity": "3.4% (inactive)"}
{"smiles": "Cc1cccc(-c2c3c(=O)n(C)c(=O)n(C)c3cn2C(C)C)c1", "cytotoxicity": "-5.2% (inactive)"}
{"smiles": "O=C(COn1nnc2ccc(C(F)(F)F)cc21)Nc1nnc(-c2ccccc2)o1", "cytotoxicity": "59.2% (active)"}
{"smiles": "O=C(O)CCN1Cc2ccccc2C1=O", "cytotoxicity": "-5.5% (inactive)"}
{"smiles": "COc1cc(NS(=O)(=O)c2ccc(C)cc2C)cc(OC)c1OC", "cytotoxicity": "30.3% (inactive)"}
{"smiles": "O=C(O)CCCNc1cc(N2CCC3(CC2)OCCO3)c2noc3c2c1C(=O)c1ccccc1-3", "cytotoxicity": "40.2% (inactive)"}
{"smiles": "Cc1ccc(S(=O)(=O)C(C#N)c2nc3ccccc3nc2N2CCCC2)cc1", "note": "(configuration not stated)", "cytotoxicity": "34.2% (inactive)"}
{"smiles": "O=C1CC(c2ccccc2)CC2=C1CN(C1CCCCC1)CN2", "note": "(configuration not stated)", "cytotoxicity": "22% (inactive)"}
{"smiles": "O=C(O)c1c(-c2ccccc2)c2oc3ccccc3c2[nH]c1=O", "cytotoxicity": "81.6% (active)"}
{"smiles": "Oc1ccc(-c2[nH]ncc2-c2ccc(Cl)cc2)c(O)c1", "cytotoxicity": "49.9% (inactive)"}
{"smiles": "O=C(CCN1CCN(c2ccccc2F)CC1)Nc1ccccc1F", "cytotoxicity": "-5.4% (inactive)"}
{"smiles": "CCCCOC(=O)c1[nH]c2c(c1C)C(=O)CC(c1cc(OC)c(OC)c(OC)c1)C2", "note": "(configuration not stated)", "cytotoxicity": "4.1% (inactive)"}
{"smiles": "COc1ccc(Br)cc1C(=O)Nc1cccc(NC(=O)c2ccco2)c1", "cytotoxicity": "0.2% (inactive)"}
{"smiles": "CCn1c(SCC(=O)Nc2ccc(S(N)(=O)=O)cc2)nnc1-c1cccc(OC)c1", "cytotoxicity": "6.1% (inactive)"}
{"smiles": "COC(=O)c1ccccc1NC(=O)CSc1nnnn1C1CCCCC1", "cytotoxicity": "0.6% (inactive)"}
{"smiles": "COc1ccc(C(C(=O)OC(C)CN(C)C)c2ccccc2)cc1", "note": "(configuration not stated)", "cytotoxicity": "-8.5% (inactive)"}
{"smiles": "Cn1c(=O)c2c(SCC(=O)N3CCC(Cc4ccccc4)CC3)nc(C3CC3)nc2n(C)c1=O", "cytotoxicity": "4% (inactive)"}
